Screening data as filed in PubChem.
TSHR agonist: activates the human thyroid stimulating hormone receptor | HEK293-CNG-TSHR cells (CNG channel as cAMP sensor), membrane potential dye, cAMP | Potency, µM (doses to about 57.1 µM), most hits filed as activators | P16473 | 73,000 tested, 0.48% active; active = well fitted activation curve with a large enough effect in the main read-out, with a control signal flat, not every such curve was filed as active; inconclusive = small, poorly fitted or top-dose-only effect, or a change in a side signal; inactive = no such curve, though single readings can be large or run the other way; reference of the percent scale not stated here;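 note: the control signal comes from parental cells without the receptor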
Target sequence (P16473 whole entry, looked up): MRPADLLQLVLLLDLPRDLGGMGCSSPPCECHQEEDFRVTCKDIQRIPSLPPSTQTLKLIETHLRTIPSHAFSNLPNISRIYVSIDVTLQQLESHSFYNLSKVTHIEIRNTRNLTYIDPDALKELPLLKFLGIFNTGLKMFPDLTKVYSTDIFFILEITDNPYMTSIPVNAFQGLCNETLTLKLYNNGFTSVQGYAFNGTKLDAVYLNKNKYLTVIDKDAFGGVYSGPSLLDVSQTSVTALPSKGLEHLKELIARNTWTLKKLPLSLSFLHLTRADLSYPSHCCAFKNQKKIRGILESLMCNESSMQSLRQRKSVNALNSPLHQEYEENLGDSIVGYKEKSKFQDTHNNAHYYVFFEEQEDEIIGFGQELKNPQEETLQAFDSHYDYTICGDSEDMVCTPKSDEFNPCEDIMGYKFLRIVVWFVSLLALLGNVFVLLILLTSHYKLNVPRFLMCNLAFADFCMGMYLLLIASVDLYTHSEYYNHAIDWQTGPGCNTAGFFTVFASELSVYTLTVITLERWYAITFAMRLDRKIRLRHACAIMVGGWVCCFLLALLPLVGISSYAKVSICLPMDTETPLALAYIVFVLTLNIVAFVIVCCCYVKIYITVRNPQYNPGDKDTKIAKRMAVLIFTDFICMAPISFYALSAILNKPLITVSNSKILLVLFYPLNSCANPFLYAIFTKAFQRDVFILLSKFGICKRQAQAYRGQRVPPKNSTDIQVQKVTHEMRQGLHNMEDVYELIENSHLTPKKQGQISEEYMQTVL
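HEK 293 cells stably expressing TSHR and a modified CNG channel, with CNG-only parental cells as counterscreen, were preloaded 60 min at room temperature with membrane potential dye containing 100 uM RO 20-1724. Compound exposure was 30 min, and depolarization was read as fluorescence at 590 nm.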
p53ts 32C kill: cytotoxicity in p53ts cells at permissive temperature; 130,000 tested, 0.93% active; AID 924; Potency, µM (highest dose often 46.1 µM), actives largely listed as cytotoxic; H1299-p53A138V at 32C, ATP luminescence viability, 24 h; note: nearly all actives have a fitted effect of over 55% in size
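H1299-p53 A138V cells (temperature-sensitive p53) exposed 24 h to up to 46 uM compound at 32C, where p53 is wild-type in conformation. Viability read as ATP luminescence and normalised to DMSO and 100 uM tamoxifen. AC50 fitted with the Hill equation.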
Peg3 imprint: genomic imprint erasure induction; mouse ES Peg3-LacZ reporter, beta-gal luminescence, 40 h; Potency, µM (top dose mostly 60.7 µM), most hits filed as activators; 110,000 tested, 0.02% active; AID 1948
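Readout: BetaGlo luminescence (5 min, room temp) for LacZ from the normally silent maternal Peg3 allele in female Peg3LacZ-Neo ES cells. Cells 300/well, 40 h, 37C, 5% CO2. Data normalized per plate to negative controls.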
p53ts 39C tox: p53ts cell cytotoxicity, nonpermissive temperature; Potency, µM (highest dose often 46.1 µM), hits mostly cytotoxic; 130,000 tested, 1.5% active; H1299-p53A138V viability at 39C, ATP luminescence, 24 h; note: nearly all actives have a fitted effect of over 55% in size
HEK293 cAMP cs: parental HEK293 cAMP activation (counter-screen). parental HEK293 CNG cAMP sensor, membrane potential fluorescence. Potency, µM (top dose mostly 57.1 µM), hits mostly activators. 73,000 tested, 2.5% active. AID 938; note: nearly all actives have a fitted effect of over 55% in size
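Parental HEK 293 cells stably expressing a cAMP-gated CNG channel were loaded with membrane potential dye containing 100 uM RO 20-1724 for 60 min. Compound added for 30 min; depolarization read as fluorescence intensity at 590 nm.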
IkB signaling: suppresses IkB signaling in ABC-DLBCL reporter cells. ABC-DLBCL IkBa-CBG/CBR dual luciferase ratio, 4 h; response scale: scaled: untreated 0%, proteasome inhibitor 100%. Potency, µM (doses to about 57.1 µM). 110,000 tested, 0.04% active. AID 445; active = well fitted curve in the direction sought with a large enough effect in the signal ratio, not every such curve was filed as active; inconclusive = small, poorly fitted or top-dose-only effect, or a change in a side signal; the % refers to the signal ratio;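 note: the direction sought is a rising ratio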
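In this assay, an IκBα–CBG68 fusion accumulates when IKK-driven degradation is blocked; native CBR normalizes for cell number. OCI-Ly3 cells were treated 4 h with compound and doxycycline, then green and red light read after Chroma-Glo addition.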
Of the large screens only hits and unclear results are named; the others gave an inactive call; ! = repeats disagree. Sampled rows, rich in hits. Any-hit rate of the full collection: about 3.1%. Unless noted, calls come from the whole dose curve; as a rule, active = well fitted curve in the direction sought with a large enough effect; inconclusive = small, poorly fitted or top-dose-only effect, or another doubt; inactive = no such curve, though single readings can be large; an effect the other way counts as inactive or inconclusive.

CC(C)NC[C@H](O)c1ccc(N)c(C#N)c1	TSHR agonist inconclusive, HEK293 cAMP cs 0.005µM
COc1ccc2c(c1)-c1nc(NC(=O)c3ccc(Cl)cc3)sc1CC2	p53ts 32C kill inconclusive, p53ts 39C tox 10µM (no result: TSHR agonist, HEK293 cAMP cs)
COc1cc2c(cc1OC)-c1c(O)c(OC)cc3c1[C@H](C2)N(C)CC3	p53ts 32C kill 31.6µM, p53ts 39C tox inconclusive (no result: TSHR agonist, HEK293 cAMP cs, IkB signaling)
O=C(COC(=O)c1cccc(NC(=O)c2ccc(Br)cc2)c1)c1ccc(Br)cc1	Peg3 imprint inconclusive, p53ts 39C tox inconclusive, IkB signaling inconclusive (no result: TSHR agonist, HEK293 cAMP cs)
O=C(O)c1cc(O)c(O)c(O)c1	p53ts 32C kill 12.6µM, p53ts 39C tox 10µM
CN(C(=O)Cc1ccccc1)[C@H](CN1CCCC1)c1ccccc1	TSHR agonist inconclusive, HEK293 cAMP cs 31.6µM
COc1cc2c(cc1OC)-c1c(O)c(OC)cc3c1[C@@H](C2)N(C)CC3	none (no result: p53ts 32C kill, Peg3 imprint, p53ts 39C tox)
CN(C(=O)Cc1ccc(Cl)c(Cl)c1)[C@H](CN1CCCC1)c1ccccc1	TSHR agonist inconclusive, p53ts 39C tox inconclusive, HEK293 cAMP cs 31.6µM, IkB signaling inconclusive
CN(C(=O)c1ccco1)C1(c2ccccc2Cl)CCCCC1=O (stereo not given)	TSHR agonist inconclusive, HEK293 cAMP cs 20µM
C[C@@]12CC[C@H]3[C@@H](CC[C@H]4C[C@@H](O)CC[C@]43C)[C@H]1CC[C@@H]2C(=O)C[C@H](O)C(F)(F)F	Peg3 imprint inconclusive
C=C/C(=C/C(=O)C[C@H](C)C[C@@H](C)CC[C@H](O)[C@H](C)C(=O)C[C@@H](O)[C@H](C)[C@@H](C)OC(=O)C[C@@H](O)C1=C(C)C(=O)OC1=O)CC	none (no result: TSHR agonist, p53ts 32C kill, p53ts 39C tox, HEK293 cAMP cs, IkB signaling)
CC(C)[C@@H](Br)C(=O)NCC(=O)O	none
O=C(O)CN1CCN(CC(=O)O)CC(=O)[O][Hg][O]C(=O)C1	IkB signaling 3.98µM
CNCCc1ccc(O)c(O)c1	TSHR agonist inconclusive, p53ts 32C kill inconclusive, p53ts 39C tox 20µM, HEK293 cAMP cs inconclusive
O=C(O)C[C@H]1OCC=C2CN3CC[C@@]45C6=CC(=O)C(=O)C([N+](=O)[O-])=C6N[C@H]4[C@H]1[C@H]2C[C@@H]35	none
COC[C@@H]1OC(=O)c2coc3c2[C@]1(C)C1=C(C3=O)[C@H]2CCC(=O)[C@]2(C)C[C@@H]1OC(C)=O	IkB signaling inconclusive (no result: p53ts 32C kill, Peg3 imprint, p53ts 39C tox)
Cc1ccc(-c2nc(S(=O)(=O)c3ccccc3)c(SCC(=O)NC3CCCCC3)o2)cc1	p53ts 39C tox 1.58µM (no result: TSHR agonist, HEK293 cAMP cs)
Cl/C=C/CCl	none
O=c1[nH]c2ccccc2n1CCCN1CCC(n2c(=O)[nH]c3cc(Cl)ccc32)CC1	TSHR agonist inconclusive, HEK293 cAMP cs 15.8µM!
Cc1cccn2c(=O)cc(COc3cccc(NC(=O)COc4ccc(F)cc4)c3)nc12	p53ts 32C kill inconclusive, p53ts 39C tox 7.94µM, IkB signaling inconclusive (no result: TSHR agonist, HEK293 cAMP cs)
Cc1ccc(C(=O)COC(=O)c2cccc(NC(=O)c3ccc(Br)cc3)c2)cc1	p53ts 32C kill inconclusive, p53ts 39C tox 7.94µM, IkB signaling inconclusive (no result: TSHR agonist, HEK293 cAMP cs)
COc1ccc(C(=O)O)cc1OC	none (no result: TSHR agonist, HEK293 cAMP cs, IkB signaling)
COc1ccc2nc(N3CCN(C(=O)CS(=O)(=O)c4ccc(C)cc4)CC3)sc2c1	p53ts 32C kill 11.2µM, p53ts 39C tox 7.94µM (no result: TSHR agonist, HEK293 cAMP cs)
COc1ccc(CN2CCN(C(=O)Cc3ccccc3)CC2)c(OC)c1	none
CCCCCCC(C)(C)c1ccc([C@@H]2C[C@H](O)CC[C@@H]2CCCO)c(O)c1	p53ts 32C kill 12.6µM, p53ts 39C tox 6.31µM, IkB signaling inconclusive (no result: TSHR agonist)
Cc1cccn2c(=O)c3c(nc12)N1CCC(Cc2ccccc2)CC1C1(C3)C(=O)N(C)C(=O)N(C)C1=O (stereo not given)	TSHR agonist inconclusive, HEK293 cAMP cs 20µM
CC(C)[C@H]1C(=O)N2CCC[C@@H]2[C@]2(O)O[C@@](NC(=O)[C@H]3C=C4c5cccc6[nH]cc(c56)C[C@H]4N(C)C3)(C(C)C)C(=O)N12	none (no result: p53ts 32C kill, Peg3 imprint, p53ts 39C tox)
C/C=C1\C[C@H](C)[C@](O)(CO)C(=O)OCC2=CCN3CC[C@@H](OC1=O)[C@@H]23	none (no result: p53ts 32C kill, Peg3 imprint, p53ts 39C tox)
C=C1C(O)C2OC3(CCC(/C=C/C(C)C4CC(C)=CC5(OC(CC(C)(O)C(=O)O)CCC5O)O4)O3)CCC2OC1C(O)CC(C)C1OC2(CCCCO2)CCC1C (stereo not given)	none (no result: TSHR agonist, p53ts 32C kill, p53ts 39C tox, HEK293 cAMP cs, IkB signaling)
CC1CC[C@@]2(OC1)O[C@@H]1[C@@H](O)[C@H]3C4CC[C@H]5C[C@@H](O[C@@H]6O[C@H](CO)[C@H](O[C@@H]7O[C@H](CO)[C@@H](O)[C@H](O[C@@H]8OC[C@@H](O)[C@H](O)[C@H]8O)[C@H]7O[C@@H]7O[C@H](CO)[C@@H](O)[C@H](O[C@@H]8O[C@H](CO)[C@@H](O)[C@H](O)[C@H]8O)[C@H]7O)[C@H](O)[C@H]6O)[C@H](O)C[C@]5(C)C4CC[C@]3(C)[C@H]1[C@@H]2C (stereo not given in full)	p53ts 32C kill 12.6µM, p53ts 39C tox 12.6µM (no result: TSHR agonist, HEK293 cAMP cs, IkB signaling)
Cc1ccc(Cl)cc1NC(=O)Cn1c(=O)oc2cc(S(=O)(=O)N3CCCCCC3)ccc21	p53ts 39C tox inconclusive (no result: TSHR agonist, HEK293 cAMP cs)
O=c1[nH]c(=O)n(C2CCCCCC2)c(O)c1C=NC1CCN(Cc2ccccc2)CC1	none
